Data reported in PubChem BioAssay AID1376 (SRMLSC, 2008).
Among all 220,000 compounds or so, about 530 (0.24%) were called active. No stated cut-off is given here; in the data, active means inhibition above about 13%; inconclusive means no clear call, values can overlap the other calls; inactive means below that. The list comes from a sample in which actives are over-represented; it also holds similar structures and randomly drawn compounds. Results with a measured potency or affinity are listed apart.

Target: Bifunctional protein GlmU (Mycobacterium tuberculosis (strain ATCC 25618 / H37Rv)) (UniProt P9WMN3)
Test: inhibition of mycobacterial GlmU enzyme – biochemical, glucosamine-1-phosphate acetyltransferase (AID 1376);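 further: 0% = complete reaction with vehicle and 100% = reaction without substrate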
Conditions: M. tuberculosis GlmU acetyltransferase enzyme assay; hits give high values;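 tested at 30 µM in the primary screen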

Bifunctional protein GlmU (Mycobacterium tuberculosis (strain ATCC 25618 / H37Rv)), sequence (P9WMN3 whole entry, looked up): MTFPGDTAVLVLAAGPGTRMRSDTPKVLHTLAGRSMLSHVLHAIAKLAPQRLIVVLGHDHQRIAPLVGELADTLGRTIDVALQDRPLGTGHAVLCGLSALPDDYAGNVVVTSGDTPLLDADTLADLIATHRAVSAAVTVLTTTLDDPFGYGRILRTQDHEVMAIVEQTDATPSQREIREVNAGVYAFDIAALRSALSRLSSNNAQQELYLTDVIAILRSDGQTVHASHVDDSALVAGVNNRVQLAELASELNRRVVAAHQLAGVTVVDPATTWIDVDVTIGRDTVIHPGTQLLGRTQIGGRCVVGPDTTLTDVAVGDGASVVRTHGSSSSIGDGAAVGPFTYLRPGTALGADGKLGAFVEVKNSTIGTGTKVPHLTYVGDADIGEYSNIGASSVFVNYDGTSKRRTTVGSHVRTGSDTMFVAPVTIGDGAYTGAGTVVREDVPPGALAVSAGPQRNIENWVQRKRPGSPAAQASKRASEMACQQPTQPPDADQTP

SMILES | inhibition
Cc1nc(NC(=O)COc2ccccc2)sc1C(=O)Nc1ccccc1 | 6.13% (inactive)
COc1ccc(CCC(=O)Nc2cc(Cl)ccc2N2CCN(C)CC2)cc1 | -2.71% (inactive)
CCN(CC)c1ccc(/C=N/N2CCN(Cc3ccccc3)CC2)c(O)c1 | -0.12% (inactive)
COc1ccc(C(=O)Cn2c(=N)n(C)c3ccccc32)cc1 | -4.4% (inactive)
O=C1NC(=O)N(Cc2ccccc2Cl)C(=O)/C1=C/c1cccs1 | 1.69% (inactive)
O=C(NNC(=S)NC(=O)c1cccnc1)c1ccccc1 | -2.11% (inactive)
S=C1NC2(CCS1)Oc1ccccc1C1CC(c3ccccc3)=NN12 (stereo not drawn) | -6.7% (inactive)
CC(C)OC(=O)CSc1nc(N)c(C#N)c(-c2ccco2)c1C#N | -3.1% (inactive)
Cc1ccc(C(=O)Nc2ccc(Oc3ccc(C(=O)O)c(C(=O)O)c3)cc2)cc1C | 47.7% (active)
O=C(c1cccc(Cl)c1)N1CCN(Cc2c[nH]c3ccccc23)CC1 | 7.63% (inactive)
Cc1ccc(N2C(=O)NC(=O)/C(=C\c3ccc([N+](=O)[O-])o3)C2=O)cc1 | 12.4% (inactive)
CC1=NN(c2ccccc2)C(=O)/C1=C/c1c(O)n(-c2ccc(F)c(Cl)c2)[nH]c1=O | 13.6% (active)
COc1cc(N=c2ssnc2Cl)cc(OC)c1 | 12.8% (inactive)
Cc1cccc(C)c1N1CCN(C(=O)N2CCOCC2)CC1 | 1.63% (inactive)
CCOc1cccc(NC(=O)/C(C#N)=C\c2cccnc2)c1 | -1.75% (inactive)
Oc1cccc(/C=N/N(Cc2ccccc2)c2ccccc2)c1 | -0.56% (inactive)
CCn1c(C)nc2cc(C(=O)N/N=C/c3cccc(O)c3O)ccc21 | -2.26% (inactive)
O=C(O)c1ccc(/C=C/c2nc3sc4c(c3c(=O)[nH]2)CCC4)cc1 | 2.03% (inactive)
CC12CC(NC(=O)N1c1ccc(C(=O)N3CCN(c4ccc(F)cc4)CC3)cc1)c1ccccc1O2 (stereo not drawn) | -2.33% (inactive)
CCOC(=O)C1=C(C)N(c2ccccc2)C(=O)C1 | 3.44% (inactive)
CCOc1cc(/C=C2/C(=O)ON=C2C)ccc1OCc1ccccc1F | -0.49% (inactive)
Cc1cccc(NC(=O)CCc2ccc(S(=O)(=O)NC3CCCCC3)cc2)c1 | 4.56% (inactive)
Cc1ccc2nc(C)cc(N/N=C/c3cccnc3)c2c1 | -6% (inactive)
Cn1c(CSCCOc2ccccc2)n[nH]c1=S | -1.84% (inactive)
COc1ccc(/C=N\NC(=O)c2cccc([N+](=O)[O-])c2)cc1Cn1cc([N+](=O)[O-])cn1 | -3.48% (inactive)
O=C(O)c1cccc(-n2cccc2/C=C2\SC(=O)N(Cc3ccccc3F)C2=O)c1 | 14.4% (active)
CCNc1oc(-c2ccc(OC)cc2)nc1S(=O)(=O)c1ccc(Br)cc1 | -0.98% (inactive)
COC(=O)c1cc(Cl)nc2ccccc12 | 5.71% (inactive)
